# Hit rate of the full screen: of about 420,000 compounds, about 64,000 (15%) were called active. Another 27% or so got no clear call; they are omitted. The call rests on the fitted dose curve; in most records, active means well fitted inhibition curve with a large enough effect; inconclusive means small, poorly fitted or top-dose-only effect; inactive means flat fitted curve, though single readings scatter. The list is a sample of the results. Entries that show only a call come without a potency.
# Assay: qHTS for Inhibitors of human tyrosyl-DNA phosphodiesterase 1 (TDP1): qHTS in cells in absence of CPT; further: nearly all actives have a fitted effect of over 55% in size
# Settings: DT40 Tdp1-/- hTDP1 cells, no CPT, ATP luminescence, 48 h; activity change, negative = growth inhibition: at 46.2 µM (top of the series)
# How it was run: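 Stably hTDP1-transfected Tdp1-null chicken DT40 cells were treated with library compounds minus camptothecin and grown for at least 48 hr at 37 °C, after which cellular ATP was quantified by luminescence.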
# Potency means the concentration at half of the fitted maximal effect.
row,SMILES,Potency
1,CC(=O)C1=C(C)NC(=O)NC1c1ccc2c(c1)OCO2 (stereo unspecified),inactive
2,COc1ccc2[nH]c(=O)c(C3c4cc(OC)c(OC)cc4CCN3C(=O)c3ccco3)cc2c1 (stereo unspecified),inactive
3,CC(C)CCNc1nc(N2CCCC2)c2c(c1C#N)CCN(C)C2,23.1 µM (active)
4,Cc1nnc(SCC(=O)NC2CCCC2)s1,inactive
5,Cc1ccc(C(=O)N2CCN(S(=O)(=O)N3CCOCC3)CC2)cc1,inactive
6,Cc1n[nH]c(C)c1S(=O)(=O)N1CCCC(C(=O)Nc2ccc(Br)cc2)C1 (stereo unspecified),16.4 µM (active)
7,CCc1ccc(C(=O)COC(=O)c2ccco2)cc1,inactive
8,COc1ccc(N2C(=O)CCC(C(=O)N(C)C3CCCCC3)C2c2ccc(OC)c(OC)c2)cc1 (stereo unspecified),inactive
9,COc1ccc(C(C(=O)NC(C)(C)C)N(C(=O)Cn2nnc3ccccc32)c2ccc(C(C)=O)cc2)cc1O (stereo unspecified),inactive
10,CC(=O)NC1=NN(C(C)=O)C(C)(c2ccc(Cl)s2)S1 (stereo unspecified),5.17 µM (active)
11,Cc1ccc(S(=O)(=O)N(CC(O)CN2CCCCC2)c2cccc([N+](=O)[O-])c2)cc1 (stereo unspecified),inactive
12,Cn1nccc1C(=O)NC1CCCc2c1cnn2-c1ccc(F)cc1F (stereo unspecified),1.64 µM (active)
13,O=C(CCc1ccccc1Cl)Nc1ccc(S(=O)(=O)Nc2nccs2)cc1,inactive
14,O=C1C(Cc2ccc(O)cc2)NC(=S)N1Cc1ccccc1 (stereo unspecified),inactive
15,Nn1c(SCC(=O)Nc2ccc3c(c2)CCC3)nnc1C1CC1,inactive
16,CCCCN(CC)CCCNC(=O)c1nn(C)c2c1CS(=O)(=O)c1ccccc1-2,inactive
17,COCCCNC(=O)C1CC(=O)N(c2ccc(C)cc2)C1 (stereo unspecified),inactive
18,O=C(CN1CCOCC1)Nc1cccc([N+](=O)[O-])c1,inactive
19,COCCn1c(CN(Cc2ccccc2)Cc2ccccc2)nc2c1c(=O)n(C)c(=O)n2C,25.9 µM (active)
20,CCOC(=O)CC1=CC(=O)Nc2ccccc2N1,inactive
21,Cc1ccc(C)c(NC(=O)Cn2ccn(-c3ccc(F)cc3)c(=O)c2=O)c1,inactive
22,COC(=O)CN1C(=O)C(O)=C(C(C)=O)C1c1ccc([N+](=O)[O-])cc1 (stereo unspecified),inactive

row,SMILES,Potency
1,Cn1cc(CCC(=O)NC2CC2)c2ccccc21,inactive
2,COc1ccc(N2CC(C(=O)N[C@@H](C)C(=O)N3CCCCC3)CC2=O)cc1 (stereo partly specified),inactive
3,CCCN(CCC)CCNC(=O)c1ccc2c(c1)NC(=O)C(CS(=O)(=O)Cc1cccc(Br)c1)N2 (stereo unspecified),inactive
4,CC1(C)Cc2cccc(OCC(N)=O)c2O1,inactive
5,Cc1cc(C(=O)O)c(S(C)(=O)=O)s1,inactive
6,CCOc1cc(NC(=O)Nc2ccccc2)c(OCC)cc1NC(=O)CC,inactive
7,CCOC(=O)c1cnc2nc(SCc3ccccc3Cl)[nH]n2c1=O,inactive
8,CCOC(=O)c1sc(NC(=O)C2CSC3(C)CCC(=O)N23)nc1C (stereo unspecified),inactive
9,Cc1ccccc1OCCC(=O)Nc1c(C)n(C)n(-c2ccccc2)c1=O,inactive
10,Cc1cccc(OCCSc2nc3ccc(NC(=O)COc4ccccc4C)cc3s2)c1,inactive
11,S=c1[nH]nc(NCCc2ccccc2)s1,inactive
12,COc1cc(NC(=O)C2=CC(c3ccc(C)cc3)=NS(=O)(=O)N2C)cc(OC)c1OC,inactive
13,CCCCNC(=O)C1(O)c2ccccc2NC(=O)N1c1ccc(Cl)cc1 (stereo unspecified),inactive
14,CCOC(=O)N1CCN(C(=O)c2n[nH]c(=O)c3ccccc23)CC1,inactive
15,CN(Cc1ccccc1)c1ccc(-c2nc(-c3ccccc3)no2)cc1[N+](=O)[O-],inactive
16,CCCCc1nn2c(=O)cc(COC(=O)c3ccccc3NC(=O)C(C)(C)C)nc2s1,inactive
17,CCC(C)(C)NC(=O)CN(Cc1cccs1)C(=O)CNS(=O)(=O)c1ccc(F)cc1,inactive
18,COc1ccc(-c2noc(CSc3nnc(-c4ccccc4)n3-c3ccc(F)cc3)n2)c(OC)c1,20.6 µM (active)
19,O=S(=O)(N/N=C\c1cccn1-c1ccccc1)c1ccc2ccccc2c1,inactive
20,Cc1ccc(S(=O)(=O)N(C)C)cc1NC(=O)COC(=O)C1COc2ccccc2O1 (stereo unspecified),inactive
21,Nc1ncnc2c1ncn2[C@@H]1O[C@H](C(=O)N2CCCN(Cc3ccccc3F)CC2)[C@@H](O)[C@H]1O,inactive
22,CCC(C(=O)NCc1ccccc1)n1c(Cc2cc(F)cc(F)c2)nc2ccccc21 (stereo unspecified),16.4 µM (active)

row,SMILES,Potency
1,COc1ccc(-c2csc3ncnc(Oc4ccc5c(C)cc(=O)oc5c4)c23)cc1,inactive
2,CC(Cc1ccccc1)C(=O)N(C)Cc1ccccc1 (stereo unspecified),inactive
3,O=C(O)c1ccc(N/N=C/c2ccc3ncccc3c2)cc1,inactive
4,Cc1ccc(NC(=O)CCNC(=O)c2ccc([N+](=O)[O-])cc2)cc1S(=O)(=O)N1CCOCC1,inactive
5,C[C@@H]1CN([C@H](C)CO)C(=O)c2cc(Br)cnc2O[C@@H]1CN(C)Cc1cncnc1,inactive
6,Cc1cccc([C@H]2[C@@H]3C=CC[C@@H](C)[C@@H]3C(=O)N2Cc2ccccc2)c1,14.6 µM (active)
7,CCOc1ccc(CNCCSc2nnnn2C)cc1,inactive
8,CCOC(=O)c1sc(NC(=O)CSc2nc(O)c(Cc3ccccc3)c(=O)[nH]2)nc1C,inactive
9,COc1ccc(CCNC(=O)CCCCn2c(=O)[nH]c3ccccc3c2=O)cc1OC,inactive
10,COc1ccc(C)cc1NC(=O)Nc1ccccc1SC,inactive
11,CC1=C(/C=C/C(C)=C/C=C/C(C)=C/C=C/C=C(C)/C=C/C=C(C)/C=C/C2=C(C)CCCC2(C)C)C(C)(C)CCC1,inactive
12,COc1ccc(C(=O)NCC(=O)N/N=C/c2ccc([N+](=O)[O-])s2)cc1OC,16.4 µM (active)
13,O=C(NCCCc1ccccc1)C1CCC(CNc2c(N3CCCCC3)c(=O)c2=O)CC1 (stereo unspecified),inactive
14,COCCCNC(=O)c1c(F)c(F)c(F)c(F)c1F,inactive
15,O=C(NNC(=O)C1CCN(c2ncccn2)CC1)c1ccccc1,inactive
16,Cc1oc2c(F)c(F)c(F)c(F)c2c1S(=O)(=O)Nc1cccc(C(F)(F)F)c1,20.6 µM (active)
17,CCn1c(NCCc2ccc(OC)c(OC)c2)nc2c1c(=O)n(C)c(=O)n2C,7.31 µM (active)
18,CC1CCCCC1NC(=O)CN1CCC(O)(c2ccc3c(c2)OCO3)CC1 (stereo unspecified),inactive
19,Cc1cccc(NC(=O)CSc2nc3c(oc4ccccc43)c(=O)n2-c2ccc(F)cc2)c1,inactive
20,Cc1oc(-c2cccc(NC(=O)c3ccccc3)c2)nc1CNC(=O)c1cnc2ccccn2c1=O,inactive
21,CC1(C(=O)NS(=O)(=O)c2ccc(C#N)cc2)CCN1C(=O)CC1CCCC1 (stereo unspecified),inactive
22,Cc1ccc(C)c(Nc2nnc(-c3ccc(C)c(S(=O)(=O)N4CCCCC4)c3)c3ccccc23)c1,9.2 µM (active)

row,SMILES,Potency
1,O=C(Oc1ccc(-c2nc(-c3ccccn3)no2)cc1)c1ccccc1,9.2 µM (active)
2,CC(C)c1nnc(NC(=O)C2CCCN2S(=O)(=O)c2ccc(Cl)cc2)s1 (stereo unspecified),inactive
3,CCCc1c(-c2ccccc2F)ncn1Cc1ccccc1OC,1.16 µM (active)
4,Cc1nc2sc(C(c3ccco3)N3CCOCC3)c(O)n2n1 (stereo unspecified),inactive
5,Cc1onc(C(=O)NN)c1-c1csc(COc2ccccc2)n1,inactive
6,CC1(C(=O)NS(=O)(=O)Cc2cccc(Cl)c2)CCN1C(=O)Cc1ccc(Cl)cc1Cl (stereo unspecified),inactive
7,CN(C)c1ccc(C=NCCc2ccc(S(N)(=O)=O)cc2)cc1,inactive
8,C=CCN1C(=O)c2ccc(C(=O)N3CCC(C(=O)OCC)CC3)cc2C1=O,inactive
9,Cc1cc(=O)n2nc(N3CCCC(C(=O)NCCC4=CCCCC4)C3)sc2n1 (stereo unspecified),inactive
10,CC(=O)OCC(C)n1c(=O)c2ccccc2n1C(C)=O (stereo unspecified),inactive
11,CCCCOc1ccc(CSC(=N)N)cc1[N+](=O)[O-],11.6 µM (active)
12,CCCNC(=O)CCC(=O)N1Cc2ccccc2Oc2ncccc21,inactive
13,Cc1cc(C)n2nc(SCC(N)=O)nc2n1,inactive
14,Cc1cccc(N=C2NC(=O)CS2)c1C,inactive
15,Cn1cccc1-c1nc2ccccc2n1C,inactive
16,CCN(CC)CCCN1C(=O)C(=O)/C(=C(/O)c2c(C)nc3ccccn23)C1c1ccc(C)o1 (stereo unspecified),inactive
17,COC(=O)c1ccc(C2CC(=O)Nc3cc(OC)c(OC)cc32)cc1 (stereo unspecified),inactive
18,COc1ccc(/C=C2/SC(=O)N(CCCCCC(=O)Nc3ccccc3C(=O)O)C2=S)cc1,inactive
19,CN1CCN(c2ccc(NC(=O)c3cc(Cl)c4c(c3)OCCO4)cc2)CC1,29.1 µM (active)
20,CN(C)Cc1c(O)ccc2c(=O)c(-c3ccccc3Cl)coc12,inactive
21,NC(=O)C1CCN(C(=O)c2ccc(F)c(S(=O)(=O)N3CCOCC3)c2)CC1,inactive
22,CCOc1ccc(S(=O)(=O)Nc2ccc(S(=O)(=O)Nc3cc(OC)ccc3OC)cc2)cc1,inactive

row,SMILES,Potency
1,COc1cccc(CNC(=O)C2CCN(S(=O)(=O)c3ccc4c(ccn4C)c3)CC2)c1,inactive
2,O=C(COC(=O)c1ccccc1)c1ccc2c(c1)OCCO2,inactive
3,CC(C)(C)c1ccc(C(=O)NCc2ccco2)cc1,inactive
4,Cc1cccc(NC(=O)CSC(N)=O)c1C,18.4 µM (active)
5,O=C(Nc1ccc(NC(=O)c2ccc3c(c2)OCO3)cc1)c1cccc(Cl)c1,inactive
6,COc1ccc2[nH]c(=O)c(-c3noc(-c4ccc(F)cc4)n3)cc2c1,inactive
7,O=C(NCCc1ccccn1)c1ccc(COc2ccccc2)o1,inactive
8,CCc1ccc(N2CC(C(=O)NC3=NCCS3)CC2=O)cc1 (stereo unspecified),inactive
9,COc1ccccc1N1CCN(/N=C\C(Br)=C\c2ccccc2)CC1,7.31 µM (active)
10,C[C@H](NC(=O)C1CC(=O)N(c2ccc3c(c2)OCO3)C1)C(=O)NCc1ccco1 (stereo partly specified),inactive
11,CCc1nnc(NC(=O)c2ccco2)s1,inactive
12,Cc1cc(Br)ccc1NC(=O)CCCOc1cc(=O)n(C)c2ccccc12,25.9 µM (active)
13,CC1CCCC(NC(=O)c2cc(-c3ccncc3)nc3ccccc23)C1C (stereo unspecified),23.1 µM (active)
14,Cc1ccc(N2CCN(/N=C/c3cccs3)CC2)cc1,inactive
15,Cc1noc(C)c1CSCC(=O)Nc1ccc(Br)cc1Cl,10.3 µM (active)
16,CC1CCCCC12NC(=O)N(CC(=O)N1CCN(c3ccccc3)CC1)C2=O (stereo unspecified),inactive
17,Cc1ccc(NC(=O)COC(=O)CCc2nc3ccccc3n2-c2ccccc2)c(C)c1,inactive
18,Cc1ccc(CN2CCN(Cc3ccc(OCCO)cc3)CC2CCO)o1 (stereo unspecified),inactive
